Screening data: PubChem, several laboratories
Peg3 prom inh: Peg3 promoter activity inhibition. HeLa PEG-Prom luciferase reporter, luminescence, overnight. inhibition, % at 20 µM. hit rate 1.7% among 360,000. AID 588405;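 active = inhibition of at least 50% at 20 µM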
Mdm2 MdmX PPI: disrupts the human Mdm2-MdmX interaction; SaOS-2 split-luciferase Mdm2/MdmX complementation, luminescence; inhibition, % at 8 µM; hit rate 3% among 330,000;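 active = inhibition of at least 50% at 8 µM in the primary screen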
LGR2 antag: inhibitors of bursicon-induced Drosophila LGR2 receptor cAMP signaling | HEK293 LGR2, CRE-luciferase, bursicon-stimulated, 4 h | inhibition, % at 9.99 µM | hit rate 0.35% among 380,000 | AID 720647;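 active = drop in luminescence signal, shown as inhibition above about 50% in the replicate tests, limit read from the data, passing the limit was not always enough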;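 note: agonist challenge used bursicon conditioned medium at about half maximal strength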
HSP90 refold inh: blocks HSP90-mediated luciferase refolding in reticulocyte lysate; Rabbit reticulocyte lysate, luciferase refolding luminescence, 3 h; inhibition, % at 5.6 µM; hit rate 0.91% among 290,000;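 active = inhibition above the screen-wide mean plus 3 SD, computed separately per campaign, cut at about 16% in these data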;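 note: 0% = DMSO wells and 100% = 60 µM geldanamycin wells; inhibitors lower the luminescence because luciferase stays unfolded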
KKLEB tox: counter-screen for CF NF-kB inhibitors: cytotoxicity. KKLEB CF airway cells viability, ATPlite luminescence, overnight; stronger effect = lower value; cells stimulated with P. aeruginosa culture filtrate. AID 602141. activity change (cytotoxicity), % at 5 µM. hit rate 0.36% among 360,000;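 active = corrected activity change at or below -50% at 5 µM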
CF NFkB block: inhibitors of cystic fibrosis induced NF-kB; KKLEB NF-kB-GFP reporter, PAF-induced, GFP fluorescence overnight; inhibition, % at 5 µM; hit rate 0.86% among 360,000; AID 588850;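 active = at least 50% inhibition at 5 µM, scaled per plate between neutral and stimulator controls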;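 note: PAF is a Pseudomonas aeruginosa culture filtrate used as stimulus; plate controls were PAF-stimulated DMSO wells for no effect and unstimulated DMSO wells for full effect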
Mdm2-MdmX conf: confirmation of human Mdm2/MdmX interaction inhibitors. hit rate 55% among 10,000. AID 489028. inhibition, % at 8 µM. Mdm2-MdmX binding, luminescent assay. shares compounds with Mdm2 MdmX PPI; in the data active = inhibition above about 40%
Full FLuc ctr: counter-screen for Mdm2/MdmX inhibitors: full-length luciferase. inhibition, % at 8 µM. shares compounds with Mdm2 MdmX PPI. SaOS-2 full-length luciferase counterscreen, luminescence. hit rate 77% among 6,200. AID 504607;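 active = mean inhibition at 8 µM reaching about 37%, which flags the compound as non-specific, limit read from the data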;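 note: p53-null SaOS-2 cells with luciferase driven by a doxycycline-inducible promoter; compound on cells about two nights before reading with doxycycline added after day one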
The depositor's hits bear a star; . = no result given. This is a sample that favours compounds with a hit; in the whole collection about 3.6% have one here.

SMILES	Peg3 prom inh	Mdm2 MdmX PPI	LGR2 antag	HSP90 refold inh	KKLEB tox	CF NFkB block	Mdm2-MdmX conf	others
Cc1cc(O)cc(=O)n1-c1ccc(OC(F)F)cc1	.	.	-23	.	.	.	.
O=C(Nc1ccc(Cl)cc1)Nc1csc([N+](=O)[O-])c1	-153	94*	0	1	-22	36	76*	Full FLuc ctr=31
O=C(N/N=C/c1ccc(Sc2nc3ccccc3s2)c([N+](=O)[O-])c1)c1ccccn1	7	74*	-17	0	-31	29	52*	Full FLuc ctr=55*
CCNC(=O)C[C@H]1CC[C@@H]2[C@H](COc3ccc(NC(=O)c4ccccc4)cc3C(=O)N2C)O1	.	.	-2	.	.	.	.
COc1ccc(S(=O)(=O)Nc2ccc3c(c2)CC(=O)N([C@@H](C)CO)C[C@@H](C)[C@@H](CN(C)S(=O)(=O)c2ccc(OC)cc2)O3)cc1	.	.	2	.	.	.	.
NC(N)=N/N=C/c1ccc(OCc2ccccc2)cc1	54*	55*	.	-2	-12	-5	23
CC(C)Cn1c(N)c(C(=O)COC(=O)c2cc(-c3ccccc3)nc3ccccc23)c(=O)n(C)c1=O	28	28	36	-4	1	13	.
C[C@H](CO)N1C[C@H](C)[C@@H](CN(C)Cc2ccncc2)Oc2ncc(C#Cc3ccccn3)cc2C1=O	.	.	-3	.	.	.	.
C[C@@H]1CN([C@H](C)CO)C(=O)c2cccc(NC(=O)Nc3ccccc3)c2O[C@@H]1CN(C)S(=O)(=O)c1ccc(Cl)cc1	.	.	15	.	.	.	.
Cc1cc(O)c(C)c(O)c1/C=N/NC(=O)c1cccnc1	47	57*	19	1	-2	-4	45*	Full FLuc ctr=69*
CCCC1CCC(C(=O)n2nc(N)c3cc4ccc(OC)cc4nc32)CC1 (stereo not drawn)	9	35	12	0	3	36	.
COC(=O)c1cn(C(=O)/C=C/c2ccc(OC)c(OC)c2)c2ccccc12	82*	92*	14	0	-16	12	66*	Full FLuc ctr=39*
CCn1c(SCC(=O)NCCc2ccccc2)nc2c([nH]c3ccccc32)c1=O	33	59*	-15	2	-35	18	32
C/C(=N\NC(=O)c1ccccc1O)C1CC1	24	52*	-15	0	-3	10	17
CO[C@@H]1CN(C)C(=O)c2cc(NC(=O)c3cnccn3)ccc2OC[C@@H](C)NC[C@@H]1C	.	.	-1	.	.	.	.
O=[N+]([O-])c1cc(Cl)c2cccnc2c1O	34	46	18	4	11	3	.
COc1ccc(CN(C)C(=O)c2cc(-c3ccc(OC)c(OC)c3)nc3ccccc23)c(OC)c1	22	57*	-26	-4	2	-9	46*	Full FLuc ctr=101*
COCC(=O)N1CCCCN2[C@@H](CO)[C@H](c3ccc(-c4cccc(C)c4)cc3)[C@@H]2C1	.	.	-29	.	.	.	.
O=C(C[C@H]1CC[C@@H]2[C@H](COC[C@H](O)CN2Cc2ccccc2F)O1)N[C@H]1CCN(Cc2ccccc2)C1	.	.	19	.	.	.	.
COc1cccc(/C=C/c2ccc3cccc(O)c3n2)c1	37	62*	-68	-2	3	-47	-143
CS(=O)(=O)c1ccc2nc(NC(=O)Nc3ccc(Cl)c(Cl)c3)sc2c1	41	54*	20	-3	-7	25	9
COc1ccccc1NC(=S)N(Cc1ccco1)Cc1cc2cc(C)c(C)cc2[nH]c1=O	27	59*	.	3	18	-8	54*	Full FLuc ctr=56*
CN(CC(=O)Nc1ccccc1C(F)(F)F)C(=O)c1cc(-c2cccs2)nn1-c1ccccc1	34	25	13	.	-5	14	.
Cc1ccc(S(=O)(=O)N(C)C[C@H]2Oc3ccc(NS(=O)(=O)c4cccs4)cc3C(=O)N([C@@H](C)CO)C[C@@H]2C)cc1	.	.	-28	.	.	.	.
C[C@H](CO)N1C[C@H](C)[C@H](CN(C)C(=O)C2CCCCC2)Oc2ncc(-c3ccccc3)cc2C1=O	.	.	10	.	.	.	.
SMILES	Peg3 prom inh	Mdm2 MdmX PPI	LGR2 antag	HSP90 refold inh	KKLEB tox	CF NFkB block	Mdm2-MdmX conf	others
O=C1CC(=Nc2ccccc2)NN1c1ccccc1	9	58*	.	-2	1	-12	1
CCN(CC)CCC(c1ccc(N(C)C)cc1)c1c(OC)cc(OC)c2ccc(=O)oc12 (stereo not drawn)	13	-8	0	.	-1	-23	.
CC(C)CN(C#N)c1nc(N2CCOCC2)nc(N2CCOCC2)n1	16	51*	.	1	-17	16	38	Full FLuc ctr=70*
C[C@@H]1CN([C@@H](C)CO)C(=O)Cc2cc(NC(=O)Nc3ccc(C(F)(F)F)cc3)ccc2O[C@H]1CN(C)CC1CC1	.	.	-16	.	.	.	.
COc1ccc(/C=N/Nc2ncc(-c3ccccc3)cn2)c(OC)c1	21	11	.	-2	4	6	.
CCCCCCCCC[n+]1cccc2c3ccccc3ccc21	113*	91*	.	2	-30	24	87*	Full FLuc ctr=57*
O=C1C=C(c2ccc3cc[nH]c3c2)C[C@@H](c2ccc3c(c2)OCO3)C1	3	57*	.	.	-10	22	57*	Full FLuc ctr=53*
O=C1C(Cl)=C(NCCN2CCCCC2)C(=O)c2ccccc21	99*	99*	.	3	-27	75*	12
CCN(c1cccc(C)c1)S(=O)(=O)c1ccc(-c2cc(C)no2)s1	26	53*	9	1	-6	37	53*	Full FLuc ctr=69*
C[C@@H]1CCCCO[C@@H](CN(C)S(C)(=O)=O)[C@H](C)CN([C@@H](C)CO)C(=O)c2cc(NC(=O)C3CCCCC3)ccc2O1	.	.	-3	.	.	.	.
C[C@@H]1CN([C@H](C)CO)C(=O)c2cc(NS(=O)(=O)c3ccc(Cl)cc3)ccc2O[C@@H]1CN(C)C	.	.	8	.	.	.	.
CC(C)[C@H](C)NC(=O)N(C)C[C@H]1OCc2ccccc2-c2c(n(C)c3ccccc23)C(=O)N([C@H](C)CO)C[C@H]1C	.	.	-7	.	.	.	.
CN(C)c1ccc(C(=O)c2ccc(N(C)C)c3ccccc23)cc1	-218	56*	.	1	-2	55*	50*	Full FLuc ctr=181*
COc1cccc(C(=O)Nc2ccc(N3CCN(C(=O)c4cccs4)CC3)cc2)c1	16	61*	17	6	-7	23	57*	Full FLuc ctr=60*
CCCC#Cc1ccc([C@H]2[C@@H](CO)N(C(C)=O)[C@@H]2CNC(=O)C2CCCC2)cc1	.	.	-5	.	.	.	.
Cc1ccc2c(c1)-c1c(ssc1=S)C(C)(C)N2C(=O)c1ccco1	15	57*	.	-4	-9	16	37
Cc1ccccc1Cn1cc(NC(=O)c2cc(-c3cccs3)on2)cn1	12	58*	-6	1	-54*	46	13
CCOc1cc(/C=C2\CN(CC)C/C(=C\c3ccc(O)c(OCC)c3)C2=O)ccc1O	110*	96*	69*	13	-40	87*	97*	Full FLuc ctr=57*
